Measured values from PubChem BioAssay (Tox21).
Records with an inconclusive call do not appear. Unmarked numbers belong to inactive results. Activity calls are given as the source filed them. The call rests on the fitted dose curve; in most records, active means well fitted cell-killing curve with a large enough effect in the repeat runs; inconclusive means weak or mixed curves, or effect the other way; inactive means flat fitted curve, though single readings scatter.

Test: qHTS RealTime-Glo MT Cell Viability Assay in HEK293 cells - 8 hour (AID 1224887); further: nearly all actives have a fitted effect of over 50% in size; on activity change, negative = cytotoxicity: top concentration of the series differs between compounds
Settings: RealTime-Glo luminescence; series mostly up to 76.8 µM; activity change, negative = cytotoxicity: at the top concentration
Source text: U.S. Tox21 Program National Center for Advancing Translational Sciences [NCATS] NIH Chemical Genomics Center [NCGC] U.S. Environmental Protection Agency [EPA] National Institutes of Environmental Health Sciences [NIEHS] National Toxicology Program [NTP] U.S. Food and Drug Administration [FDA] Tox21 Assay Overview: Measure of cell viability is critical in the cell-base assay. Analysis of cell viability is necessary for the characterization of cell responses to cytotoxic drugs and environmental stress. A RealTime-Glo MT Cell Viability Assay to monitor cell viability in real time of continues cell culture during 40 hours of compound treatment was used to screen Tox21 10K library compounds in Hek293 cells. The RealTime-Glo MT Cell Viability Assay is a nonlytic, homogeneous, bioluminescent method to measure cell viability in real time using a simple, plate-based method. The assay involves adding NanoLuc luciferase and a cell-permeant prosubstrate to cells in culture. Viable cells reduce the proprietary prosubstrate to generate a substrate for NanoLuc luciferase. This substrate diffuses from cells into the surrounding culture medium, where it is rapidly used by the NanoLuc Enzyme to produce a luminescent signal. The signal correlates with the number of viable cells, making the assay well suited for cytotoxicity studies.
Tox21 Assay Protocol Summary: The mixture of Hek293 cell suspension and reagents were dispensed at 600cells/6 ul/well in 1536-well tissue culture treated black solid bottom plates using a Multidrop dispenser. After the assay plates were incubated at a 37 C/5% CO2 incubator for 5 hours, 23 nL of compounds dissolved in DMSO, positive and negative controls was transferred to the assay plate by a pintool work station. The plates were incubated at 37 C for 40 hours. The luminescence intensity were measured at 0h, 8h, 16h, 24h, 32h and 40h time points using ViewLux plate reader during compound treatment.
On the % scale 0 is the no-effect control and ±100 the full control effect; potency means the concentration at half of the fitted maximal effect.

Structure (SMILES)	activity change, negative = cytotoxicity	Potency
CCCCOC(=O)CCS	8.75%	
CCCOc1ccc(S(=O)(=O)N2CCN(CC)CC2)cc1-c1nc2c(CC)n(Cc3ccccn3)nc2c(=O)[nH]1	-15.7%	
ON(Cc1ccccc1)Cc1ccccc1	-8.35%	
O=C(CS)OCCOC(=O)CS	4.98%	
CCC(=O)OC/C=C/c1ccccc1		inactive
CCNC(=O)N1CCN(CCCC(c2ccc(F)cc2)c2ccc(F)cc2)CC1		16.9 µM (active)
CCCCCCCCCCCCCCC[C@H](O)[C@@H](N)CO		23.9 µM (active)
CCC(C)(O)CCC=C(C)C (stereo not given)	2.14%	
O=C(O)c1cccnc1C(=O)O	0.935%	
C=CC(=C)CCCC(C)(C)OC(C)=O	2.7%	
COC(=O)c1cc(S(N)(=O)=O)ccc1OC	4.45% [at 35.3 µM]	
CCOC(=O)c1ccccc1OC	0.96%	
Cc1ccc(/C=N/n2c(-c3ccccc3)csc2=S)cc1	-3.55% [at 35.3 µM]	
COc1ccc(C(=O)c2cccc(O)c2)c(OC)c1	-11.6%	
CO[Si](C)(OC)OC	7.45%	
CC1C2CC(CC2C2CCCC(O)C2)C1(C)C (stereo not given)	-25.7%	
O=C(O)c1cccc(O)c1	9.24%	
CC#N	2.94%	
CO[C@H]1O[C@H](CO)[C@@H](O)[C@H](O)[C@H]1O	11.1%	
C[C@@H]1C[C@H]2[C@@H]3CCC4=CC(=O)C=C[C@]4(C)[C@@]3(F)[C@@H](O)C[C@]2(C)[C@H]1C(=O)CO	1.33% [at 35.3 µM]	

Structure (SMILES)	activity change, negative = cytotoxicity	Potency
Nc1ccc(S(=O)(=O)O)cc1	2.46%	
COCC(O)CO (stereo not given)	-5.24%	
CC1(C)C(=O)N(Br)C(=O)N1Cl	7.67%	
CC(C)c1nnc2ccc(-c3ocnc3-c3cc(F)ccc3F)cn12		19.5 µM (active)
CCCCCCCCCCCC[N+](C)(C)CC(=O)[O-]	6.71%	
OC(CCCN1CCCCC1)(c1ccccc1)c1ccccc1	2.15% [at 35.3 µM]	
CC(C)CCCCCOC(=O)CCCCC(=O)OCCCCCC(C)C	15.8%	
COC(=O)CC(=O)C(C)(C)C	1.71%	
CCCCN(CCCC)CCCOC(=O)c1ccc(N)cc1	-18% [at 35.3 µM]	
CCCCCCCCSCCO	7.04%	
C[Si]1(C)O[Si](C)(C)O[Si](C)(C)O1	1.39%	
CC(CCO)CCc1ccccc1 (stereo not given)	-0.499%	
CC(=O)Nc1ccc(N)cc1	4.13%	
CCc1cccc(N(C)C(N)=Nc2cccc3ccccc23)c1	-17.9% [at 35.3 µM]	
CC[C@H](NC(=O)c1cc(F)ccc1NS(=O)(=O)c1cccc2cccnc12)c1ccccc1	-27.4%	
Cc1nc2ccccn2c(=O)c1CCN1CCC(C(=O)c2ccc(F)cc2)CC1		8.49 µM (active)
C=CCNc1nc(NCC=C)nc(N2CCN(C(c3ccc(F)cc3)c3ccc(F)cc3)CC2)n1	-7.49% [at 35.3 µM]	
CCN(CC)CCNC(=O)c1ccc(NC(C)=O)cc1	0.973% [at 35.3 µM]	
CC1=C(/C=C/C(C)=C\C=C\C(C)=C\C(=O)O)C(C)(C)CCC1	-8.74%	
OC/C(Br)=C(\Br)CO	-0.315%	
